Reference: ChEMBL document CHEMBL1961873, “Compounds: GSK PKIS; Assays: Nanosyn kinase panel” (2012)

Legend:
[1] = target: Serine/threonine-protein kinase 26 (Homo sapiens) (UniProt Q9P289); conditions: at 1 µM;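 note: mean inhibition of MST4 kinase activity, reported from the GSK PKIS inhibitor-set screening panel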
[2] = target: Serine/threonine-protein kinase PAK 1 (Homo sapiens) (UniProt Q13153); conditions: at 0.1 µM
[3] = target: Serine/threonine-protein kinase PAK 1 (Homo sapiens) (UniProt Q13153); conditions: at 1 µM
[4] = target: Serine/threonine-protein kinase PAK 2 (Homo sapiens) (UniProt Q13177); conditions: at 0.1 µM
Sequence of Serine/threonine-protein kinase PAK 2 (Homo sapiens) (Q13177 whole entry): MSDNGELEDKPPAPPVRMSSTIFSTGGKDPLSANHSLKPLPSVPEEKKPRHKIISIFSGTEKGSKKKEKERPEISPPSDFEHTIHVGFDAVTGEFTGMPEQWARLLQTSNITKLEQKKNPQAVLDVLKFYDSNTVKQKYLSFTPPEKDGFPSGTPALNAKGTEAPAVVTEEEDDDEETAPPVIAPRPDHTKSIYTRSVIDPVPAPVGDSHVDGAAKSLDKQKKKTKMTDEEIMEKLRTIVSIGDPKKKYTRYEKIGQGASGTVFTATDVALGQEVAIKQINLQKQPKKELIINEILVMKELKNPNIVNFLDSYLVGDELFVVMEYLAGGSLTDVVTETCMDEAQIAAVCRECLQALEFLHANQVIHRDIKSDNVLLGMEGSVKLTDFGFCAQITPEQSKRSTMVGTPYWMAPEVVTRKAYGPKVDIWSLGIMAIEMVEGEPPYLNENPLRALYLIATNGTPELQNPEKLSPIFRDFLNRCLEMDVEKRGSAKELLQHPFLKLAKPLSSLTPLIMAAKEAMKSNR

[5] = target: Serine/threonine-protein kinase PAK 2 (Homo sapiens) (UniProt Q13177); conditions: at 1 µM
[6] = target: Serine/threonine-protein kinase PAK 3 (Homo sapiens) (UniProt O75914); conditions: at 0.1 µM
Sequence of Serine/threonine-protein kinase PAK 3 (Homo sapiens) (O75914 whole entry, looked up): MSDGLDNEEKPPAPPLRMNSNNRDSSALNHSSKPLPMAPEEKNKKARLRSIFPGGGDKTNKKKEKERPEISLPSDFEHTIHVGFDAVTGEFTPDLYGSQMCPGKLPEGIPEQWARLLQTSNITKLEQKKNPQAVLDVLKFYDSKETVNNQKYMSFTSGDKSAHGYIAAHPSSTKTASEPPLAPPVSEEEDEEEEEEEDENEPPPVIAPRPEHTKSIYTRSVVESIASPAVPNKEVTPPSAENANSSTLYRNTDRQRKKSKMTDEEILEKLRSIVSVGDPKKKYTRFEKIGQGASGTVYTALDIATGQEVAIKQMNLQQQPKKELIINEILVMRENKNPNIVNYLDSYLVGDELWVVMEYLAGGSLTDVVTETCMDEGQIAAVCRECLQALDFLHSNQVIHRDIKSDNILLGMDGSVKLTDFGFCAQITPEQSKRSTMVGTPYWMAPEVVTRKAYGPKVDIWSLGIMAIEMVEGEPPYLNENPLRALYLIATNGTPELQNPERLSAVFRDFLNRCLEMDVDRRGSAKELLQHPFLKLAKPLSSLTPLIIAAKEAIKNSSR

[7] = target: Serine/threonine-protein kinase PAK 3 (Homo sapiens) (UniProt O75914); conditions: at 1 µM
[8] = target: Serine/threonine-protein kinase PAK 5 (Homo sapiens) (UniProt Q9P286); conditions: at 0.1 µM
Sequence of Serine/threonine-protein kinase PAK 5 (Homo sapiens) (Q9P286 whole entry, looked up): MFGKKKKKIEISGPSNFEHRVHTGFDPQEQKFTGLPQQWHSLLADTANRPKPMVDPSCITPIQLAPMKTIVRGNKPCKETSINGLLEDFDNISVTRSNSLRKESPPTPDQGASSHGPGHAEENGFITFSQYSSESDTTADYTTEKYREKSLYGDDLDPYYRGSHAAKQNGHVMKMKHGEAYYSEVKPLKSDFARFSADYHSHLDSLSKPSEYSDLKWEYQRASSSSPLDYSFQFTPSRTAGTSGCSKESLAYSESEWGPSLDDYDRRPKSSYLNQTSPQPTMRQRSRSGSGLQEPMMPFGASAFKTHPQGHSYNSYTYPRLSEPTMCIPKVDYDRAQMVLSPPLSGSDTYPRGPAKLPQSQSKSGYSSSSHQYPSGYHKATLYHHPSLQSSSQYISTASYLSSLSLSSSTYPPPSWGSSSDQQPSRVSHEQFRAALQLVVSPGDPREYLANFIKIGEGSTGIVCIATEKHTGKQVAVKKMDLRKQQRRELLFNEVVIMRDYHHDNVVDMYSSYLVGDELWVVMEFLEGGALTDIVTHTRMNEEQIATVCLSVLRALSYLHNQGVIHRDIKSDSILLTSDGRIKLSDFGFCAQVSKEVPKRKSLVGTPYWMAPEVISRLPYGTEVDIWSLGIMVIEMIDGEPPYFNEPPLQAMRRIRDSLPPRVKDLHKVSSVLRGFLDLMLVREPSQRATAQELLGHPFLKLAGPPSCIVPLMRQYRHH

[9] = target: Serine/threonine-protein kinase PAK 5 (Homo sapiens) (UniProt Q9P286); conditions: at 1 µM
[10] = target: Serine/threonine-protein kinase PAK 6 (Homo sapiens) (UniProt Q9NQU5); conditions: at 0.1 µM;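 note: mean PAK6 inhibition reported from the GSK PKIS screen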
Sequence of Serine/threonine-protein kinase PAK 6 (Homo sapiens) (Q9NQU5 whole entry, looked up): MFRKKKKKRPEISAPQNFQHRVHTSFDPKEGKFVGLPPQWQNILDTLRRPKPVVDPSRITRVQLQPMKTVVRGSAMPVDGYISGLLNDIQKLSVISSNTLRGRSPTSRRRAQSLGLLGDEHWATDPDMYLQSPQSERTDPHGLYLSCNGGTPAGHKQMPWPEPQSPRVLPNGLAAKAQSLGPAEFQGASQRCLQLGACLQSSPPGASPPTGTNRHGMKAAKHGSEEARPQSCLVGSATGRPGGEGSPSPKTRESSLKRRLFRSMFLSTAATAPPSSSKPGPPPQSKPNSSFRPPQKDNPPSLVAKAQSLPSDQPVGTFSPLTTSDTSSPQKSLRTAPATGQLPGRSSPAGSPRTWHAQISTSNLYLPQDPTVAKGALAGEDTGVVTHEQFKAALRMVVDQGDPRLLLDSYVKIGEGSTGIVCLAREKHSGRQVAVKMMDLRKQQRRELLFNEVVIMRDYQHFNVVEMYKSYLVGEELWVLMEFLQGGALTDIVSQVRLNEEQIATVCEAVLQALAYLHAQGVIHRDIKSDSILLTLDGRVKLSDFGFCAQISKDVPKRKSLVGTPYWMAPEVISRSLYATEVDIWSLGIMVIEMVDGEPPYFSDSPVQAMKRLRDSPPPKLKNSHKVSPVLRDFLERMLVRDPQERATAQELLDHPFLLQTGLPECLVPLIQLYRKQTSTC

Sequence of Serine/threonine-protein kinase PAK 1 (Homo sapiens) (Q13153 whole entry): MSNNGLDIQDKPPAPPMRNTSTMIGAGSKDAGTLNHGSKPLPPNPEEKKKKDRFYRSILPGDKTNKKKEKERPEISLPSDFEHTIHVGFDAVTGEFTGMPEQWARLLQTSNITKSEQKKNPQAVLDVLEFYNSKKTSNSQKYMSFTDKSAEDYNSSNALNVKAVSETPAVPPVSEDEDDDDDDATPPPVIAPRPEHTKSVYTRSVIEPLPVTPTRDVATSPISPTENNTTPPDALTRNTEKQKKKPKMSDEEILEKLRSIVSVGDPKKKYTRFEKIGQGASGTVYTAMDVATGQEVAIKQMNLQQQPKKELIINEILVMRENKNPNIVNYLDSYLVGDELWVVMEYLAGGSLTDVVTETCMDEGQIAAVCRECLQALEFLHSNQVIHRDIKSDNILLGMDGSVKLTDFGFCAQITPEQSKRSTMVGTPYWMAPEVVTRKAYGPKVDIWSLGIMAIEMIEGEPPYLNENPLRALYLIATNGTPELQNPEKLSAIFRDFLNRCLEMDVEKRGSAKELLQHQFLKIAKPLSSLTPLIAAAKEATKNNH
Sequence of Serine/threonine-protein kinase 26 (Homo sapiens) (Q9P289 2-416 limits assumed): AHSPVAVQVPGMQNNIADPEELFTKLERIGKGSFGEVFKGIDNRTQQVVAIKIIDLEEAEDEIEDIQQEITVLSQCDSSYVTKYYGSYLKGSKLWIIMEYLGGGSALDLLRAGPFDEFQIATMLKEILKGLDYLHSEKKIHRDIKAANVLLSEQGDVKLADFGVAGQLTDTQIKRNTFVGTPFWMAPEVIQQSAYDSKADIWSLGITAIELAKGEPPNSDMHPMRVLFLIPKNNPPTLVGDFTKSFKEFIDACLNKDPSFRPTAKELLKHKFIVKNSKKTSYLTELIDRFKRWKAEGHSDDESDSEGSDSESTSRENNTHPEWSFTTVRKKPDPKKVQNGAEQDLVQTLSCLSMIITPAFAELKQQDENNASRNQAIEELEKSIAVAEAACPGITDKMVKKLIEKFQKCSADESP

Compound	inhibition [1] [%]	inhibition [2] [%]	inhibition [3] [%]	inhibition [4] [%]	inhibition [5] [%]	inhibition [6] [%]	inhibition [7] [%]	inhibition [8] [%]	inhibition [9] [%]	inhibition [10] [%]
CC1=C(C(=O)Nc2ccc3[nH]ncc3c2)C(c2ccc(F)cc2)NC(=O)N1 (stereo not given)	-0.49	4.25	9.83	-0.87	-0.03	2.64	1.55	-0.45	5.58	2.39
Nc1nc(-c2ccc3c(c2)C(=Cc2cc(Br)c(O)c(Br)c2)C(=O)N3)cs1	15.5	2.87	-1.51	-2.22	-1.94	-4.94	-1.99	–	-3.15	-5.26
COC(=O)Nc1nc2cc(Oc3ccc(NC(=O)Nc4cccc(C(=O)O)c4)cc3)ccc2[nH]1	3.41	0.04	2.31	-0.12	-0.31	0	0.98	7.82	3.29	3.13
Nc1ncnc2occ(-c3ccc(NC(=O)Nc4cc(C(F)(F)F)cc(C(F)(F)F)c4)cc3)c12	–	4.71	3.65	2.1	0.99	2.26	3.84	1.39	4.07	1.06
COc1ccc(-c2coc3ncnc(N)c23)cc1	1.26	8.03	7.01	1.73	1.44	4.88	4.26	–	-5.35	-2.56
COc1cc2ncn(-c3cc(OCc4ccccc4Cl)c(C(N)=O)s3)c2cc1OC	-3.28	3.48	1.43	-1.4	-1.31	-3.29	1.37	-3.38	0.31	-7.38
Cc1ccc(C(=O)NC2CCCCC2)cc1-c1ccc(C(=O)NCC2CC2)cc1	-1.45	6.65	4.6	2.09	1.97	4.22	4.44	4.34	13.6	-2.81
CN(C)c1cc2c(Nc3ccc4nc(Cc5ccccc5)[nH]c4c3)ncnc2cn1	-0.63	8.36	8.45	2.07	1.52	6.44	7.25	9.58	-7.55	7.15
Fc1cccc(COc2ccc(Nc3ncnc4cc(-c5ccc[nH]5)sc34)cc2Cl)c1	3.26	5.46	5.78	-0.06	-0.55	–	1.96	–	-0.78	-2.21
CCc1cccc(NC(=O)Nc2ccc(Oc3ccc4nc(NC(=O)OC)[nH]c4c3)cc2)c1	2.74	1.22	2.79	0.53	0.26	0.88	2.93	8.59	-2.14	15.4
O=C1NC(=O)C(c2ccccc2Cl)=C1Nc1cccc(O)c1	2.65	3.51	3.76	1.94	1.62	2.51	3.3	11.9	-1.3	-0.02
NS(=O)(=O)c1ccc(N/N=C2\C(=O)Nc3ccc(C(=O)NCCc4c[nH]cn4)cc32)cc1	6.15	3.1	7.85	1.34	3.15	4.63	6.49	2.86	3.33	10.1
COc1cc2ncn(-c3cc(OCc4ccccc4C(F)(F)F)c(C(N)=O)s3)c2cc1OC	–	3.79	7.26	1.94	1.77	5.55	5.02	1.8	2.59	-0.96
CC(C)=Cc1cccc2c1/C(=N/Nc1ccc(S(N)(=O)=O)cc1)C(=O)N2	35.5	-2.27	1.28	0.39	1.15	0.22	1.61	8.32	3.26	7.25
COc1cc2ncn(-c3cc(O[C@H](C)c4ccccc4Cl)c(C(N)=O)s3)c2cc1OC	–	6.45	4.82	0.59	0.45	4.18	6.53	7.14	3.97	0.91
CCn1c(-c2nonc2N)nc2c(N3CCCC3)nccc21	0.92	3.59	-4.47	-2.37	-1.78	-2.72	-1.25	-6.88	–	8.95
Cc1nn(C)c2cc(N(C)c3ccnc(Nc4cccc(S(N)(=O)=O)c4)n3)ccc12	2.03	5.87	4.55	0.68	1.06	-1.47	2.95	–	5.34	-4.18

Compound	inhibition [1] [%]	inhibition [2] [%]	inhibition [3] [%]	inhibition [4] [%]	inhibition [5] [%]	inhibition [6] [%]	inhibition [7] [%]	inhibition [8] [%]	inhibition [9] [%]	inhibition [10] [%]
CC1=C(C(=O)Nc2ccc3[nH]ncc3c2)C(c2ccc3ccccc3c2)CC(=O)N1 (stereo not given)	-3.47	0.76	4.95	-0.2	2.46	2.14	0.85	-1.65	3.39	-2.35
CS(=O)(=O)CCNCc1ccc(-c2ccc3ncnc(Nc4ccc(OCc5cccc(F)c5)c(C(F)(F)F)c4)c3c2)o1	-0.76	6.77	8.2	1.44	1.87	4.46	3.99	–	-0.07	-1.22
O=C1NC(=O)C(c2cccc(Cl)c2)=C1Nc1ccc(O)c(Cl)c1	11.2	2.76	4.48	0.61	-0.45	1.1	1.4	–	–	3.63
Fc1cccc(COc2ccc(Nc3ncnc4sc(-c5cccs5)cc34)cc2Cl)c1	-0.58	1.63	1.64	-0.69	-1.1	-0.01	2.7	-2.5	-7.05	-3.68
CCn1c(-c2nonc2N)nc2ccncc21	0.2	6.53	2.38	-0.38	1.82	0.96	1.02	-6.36	-8.04	-9.63
CCn1c(-c2nonc2N)nc2cncc(C(=O)N3CC[C@H](N)C3)c21	1.04	10.1	8.87	1	1.51	5.01	4.59	–	0.61	-1.48
Nc1ncnc2occ(-c3ccc(NC(=O)Nc4cccc(C(F)(F)F)c4)cc3)c12	-4.13	6.38	5.2	1.77	1.5	6.37	5.54	2.15	3.35	-0.62
CS(=O)(=O)CCN(CC#N)Cc1ccc(-c2ccc3ncnc(Nc4ccc(OCc5cccc(F)c5)c(Cl)c4)c3c2)o1	0.46	1.88	4.88	0.62	0.16	2.04	4.29	0.28	-0.85	-6.8
Cn1cc(C=C2C(=O)Nc3cccnc32)c2ccccc21	1.1	5.04	6	0.8	0.31	2.68	3	-6.57	-5.19	-3.53
O=C1Nc2ccc(C(=O)c3ccco3)cc2C1=Cc1cc(Cl)c(O)c(Cl)c1	21.4	1.1	3.96	1.29	0.81	2.57	3.42	0.93	5.07	1.03
O=C1NC(=O)C(N2CCc3ccccc32)=C1c1ccc(Cl)cc1	-1.05	8.65	7.01	2.34	1.81	5.1	5.8	0.62	-2.87	2.3
NS(=O)(=O)c1cccc(-c2ccc3c(NC(=O)C4CC4)n[nH]c3c2)c1	–	-1.17	0.04	-1.52	-1.15	-2.1	-0.67	7.33	-5.95	2.48
NC(=O)c1cccc(Nc2nccc(Nc3cccc4[nH]ncc34)n2)c1	2.8	-5.7	-0.69	-3.16	-0.55	-3.68	-3.07	-1.09	13.4	3.11
Nc1nc(-c2ccccn2)c(-c2ccc3ncccc3n2)s1	-0.98	3.7	4.24	1.82	1.66	3.03	3.63	5.99	4.49	-7.45
[O-][S+]1CCN(Cc2ccc(-c3ccc4ncnc(Nc5ccc(OCc6ccccc6)c(F)c5)c4c3)o2)CC1	5.46	1.29	5.06	0.28	-0.13	1.32	1.96	-1.94	-2.2	2.21
NCc1ccc(-c2nc(-c3ccc(Cl)c(O)c3)c(-c3ccncc3)[nH]2)cc1	0.12	1.09	2.83	-1.23	-1.01	-0.7	-0.37	–	-6.81	7.6
CCn1c(-c2nonc2N)nc2c(C#CC(C)(C)O)nc(OC[C@@H](N)c3ccccc3)cc21	14.1	-5.15	1.43	3.89	36.3	-1.93	0.72	87	87.7	90.8
